In PubChem BioAssay (NCI):
This is part of a sample that, as a whole, favours compounds with a hit. Of some 83,000 tested, about 20% had one in any assay.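 Activity criterion: percent growth below 10, measured after cells in 96-well plates were exposed to a single compound concentration for 48 hours.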 The source made the active and inactive calls.

How the values were obtained:
Test in all cases: NCI-60 one-dose screen, 48 h (100 = growth as untreated, 0 = no growth, -100 = all killed)
Settings in all cases: 10 µM
NCI-H23 lung = tested on: NCI-H23 lung
NCI-H226 lung = tested on: NCI-H226 lung
NCI-H322M lung = tested on: NCI-H322M lung
NCI-H460 lung = tested on: NCI-H460 lung
HOP-92 NSCLC = tested on: HOP-92 NSCLC
NCI-H522 lung = tested on: NCI-H522 lung
A549/ATCC NSCLC = tested on: A549/ATCC NSCLC
786-0 renal = tested on: 786-0 renal
COLO 205 colon = tested on: COLO 205 colon
DU-145 prostate = tested on: DU-145 prostate
K-562 leukemia = tested on: K-562 leukemia
MALME-3M melanoma = tested on: MALME-3M melanoma
MDA-MB-231 breast = tested on: MDA-MB-231 breast
SF-268 CNS = tested on: SF-268 CNS
SF-295 CNS = tested on: SF-295 CNS
SF-539 CNS = tested on: SF-539 CNS
UACC-257 melanoma = tested on: UACC-257 melanoma
M14 melanoma = tested on: M14 melanoma
RXF 393 renal = tested on: RXF 393 renal
HOP-62 NSCLC = tested on: HOP-62 NSCLC

Measured: growth

Clc1cc(Cl)c(Cl)c(-c2nc(-c3cccnc3)cs2)c1
inactive: NCI-H23 lung 94.8% | NCI-H226 lung 90.9% | NCI-H322M lung 99.2% | NCI-H460 lung 92.2% | HOP-92 NSCLC 79.7% | A549/ATCC NSCLC 78.9% | 786-0 renal 99.1% | COLO 205 colon 57.1% | DU-145 prostate 37.2% | K-562 leukemia 12% | MALME-3M melanoma 28.6% | MDA-MB-231 breast 74% | SF-268 CNS 85.8% | SF-295 CNS 100% | SF-539 CNS 81.4% | UACC-257 melanoma 64.2% | M14 melanoma 51.8%
active: NCI-H522 lung -51%

O=C(COCc1c(-c2ccccc2)no[n+]1[O-])Nc1nc(-c2ccc(Cl)cc2)cs1
inactive: NCI-H23 lung 93.6% | NCI-H226 lung 90.4% | NCI-H322M lung 104% | NCI-H460 lung 106% | HOP-92 NSCLC 86.8% | NCI-H522 lung 81.1% | A549/ATCC NSCLC 105% | 786-0 renal 120% | COLO 205 colon 113% | DU-145 prostate 109% | K-562 leukemia 108% | MALME-3M melanoma 97.8% | MDA-MB-231 breast 99.9% | RXF 393 renal 112% | SF-268 CNS 97.9% | SF-295 CNS 101% | SF-539 CNS 109% | UACC-257 melanoma 96.5% | M14 melanoma 108%

O=NN(CC(=O)N/N=C/C=C\c1ccccc1)CC(=O)N/N=C/C=C/c1ccccc1
inactive: NCI-H23 lung 112% | NCI-H226 lung 90.7% | NCI-H322M lung 91.2% | NCI-H460 lung 99.3% | HOP-92 NSCLC 60.6% | NCI-H522 lung 95.5% | A549/ATCC NSCLC 97.3% | 786-0 renal 110% | DU-145 prostate 109% | K-562 leukemia 96.9% | MALME-3M melanoma 90.6% | MDA-MB-231 breast 89.2% | RXF 393 renal 71.3% | SF-268 CNS 88% | SF-295 CNS 106% | SF-539 CNS 92.3% | UACC-257 melanoma 98.8% | M14 melanoma 97.5%

CCCCCCCC/C=C/CCCCCCCCC1=NCCN1CCO
active: NCI-H460 lung -34% | HOP-92 NSCLC -5.31% | K-562 leukemia -11.8%
inactive: NCI-H23 lung 76.5% | NCI-H226 lung 86.9% | NCI-H322M lung 55.5% | NCI-H522 lung 76.7% | A549/ATCC NSCLC 77.5% | 786-0 renal 75% | COLO 205 colon 70.7% | DU-145 prostate 84.7% | MALME-3M melanoma 85.8% | MDA-MB-231 breast 68.3% | RXF 393 renal 56.8% | SF-268 CNS 77.3% | SF-295 CNS 39.6% | SF-539 CNS 75.6% | UACC-257 melanoma 83.5% | M14 melanoma 74%

CN(C)Cc1cccs1
inactive: NCI-H23 lung 94% | NCI-H226 lung 93.9% | NCI-H322M lung 101% | NCI-H460 lung 108% | HOP-92 NSCLC 97.2% | NCI-H522 lung 94.2% | A549/ATCC NSCLC 93.7% | 786-0 renal 103% | COLO 205 colon 107% | DU-145 prostate 111% | K-562 leukemia 109% | MALME-3M melanoma 96.7% | MDA-MB-231 breast 90.4% | RXF 393 renal 99.3% | SF-268 CNS 95.2% | SF-295 CNS 100% | SF-539 CNS 96.1% | UACC-257 melanoma 96.9% | M14 melanoma 94.8%

CC1(C)CC(=O)c2c(nc3ccc(Cl)cc3c2-c2ccccc2)C1
inactive: NCI-H23 lung 89.9% | NCI-H226 lung 97.6% | NCI-H322M lung 103% | NCI-H460 lung 90.1% | HOP-92 NSCLC 45.6% | NCI-H522 lung 73% | A549/ATCC NSCLC 95.7% | 786-0 renal 101% | COLO 205 colon 94.5% | DU-145 prostate 106% | K-562 leukemia 55.7% | MDA-MB-231 breast 85% | SF-268 CNS 90.9% | SF-295 CNS 76% | SF-539 CNS 97.9% | UACC-257 melanoma 106% | M14 melanoma 99.9%
active: RXF 393 renal 3.11%

O=S(=O)(NCl)c1ccccc1
inactive: NCI-H23 lung 104% | NCI-H226 lung 110% | NCI-H322M lung 88.1% | NCI-H460 lung 105% | HOP-92 NSCLC 108% | NCI-H522 lung 99.6% | A549/ATCC NSCLC 94.7% | 786-0 renal 95.9% | COLO 205 colon 113% | DU-145 prostate 106% | K-562 leukemia 97.3% | MALME-3M melanoma 97.5% | MDA-MB-231 breast 115% | RXF 393 renal 109% | SF-268 CNS 99.9% | SF-295 CNS 94.3% | SF-539 CNS 106% | UACC-257 melanoma 103% | M14 melanoma 107%

O=C(NC1CCCC1)c1ccc(N2CCC(NCc3cccc(C(F)(F)F)c3)CC2)cc1
inactive: NCI-H23 lung 93.5% | NCI-H226 lung 84.6% | NCI-H322M lung 89.1% | NCI-H460 lung 99.5% | HOP-92 NSCLC 52.7% | NCI-H522 lung 93.6% | A549/ATCC NSCLC 93% | 786-0 renal 84.3% | DU-145 prostate 91.2% | K-562 leukemia 38% | MALME-3M melanoma 70.3% | MDA-MB-231 breast 78.1% | RXF 393 renal 79.1% | SF-268 CNS 90.3% | SF-295 CNS 96.3% | SF-539 CNS 97.6% | UACC-257 melanoma 91.3% | M14 melanoma 77.5%
active: COLO 205 colon 8.68%

COc1ccc(C2=NNC(c3sc(Cl)nc3Cl)C2)cc1 (stereo not given)
active: NCI-H522 lung 9.05% | K-562 leukemia 7.31%
inactive: NCI-H23 lung 93.7% | NCI-H226 lung 54.4% | NCI-H322M lung 90.3% | NCI-H460 lung 103% | HOP-92 NSCLC 75.2% | A549/ATCC NSCLC 94.7% | 786-0 renal 99.2% | COLO 205 colon 63.1% | DU-145 prostate 86.6% | MALME-3M melanoma 74.3% | MDA-MB-231 breast 67.3% | RXF 393 renal 71.7% | SF-268 CNS 73% | SF-295 CNS 102% | SF-539 CNS 110% | UACC-257 melanoma 94% | M14 melanoma 59.7%

CCOc1cc(Br)c(C(C)NC(=O)c2cccc(OC)c2)cc1OCC (stereo not given)
inactive: NCI-H23 lung 79.7% | NCI-H226 lung 89.2% | NCI-H322M lung 94.3% | NCI-H460 lung 78.1% | NCI-H522 lung 83.6% | A549/ATCC NSCLC 76.6% | 786-0 renal 68.1% | COLO 205 colon 23.8% | DU-145 prostate 93.4% | MDA-MB-231 breast 39% | RXF 393 renal 41.6% | SF-268 CNS 75.5% | SF-295 CNS 92.1% | SF-539 CNS 76.2%
active: HOP-92 NSCLC 8.9% | K-562 leukemia 8.6% | MALME-3M melanoma -9.34% | UACC-257 melanoma -66.9% | M14 melanoma -67.2%

CCCCCCCCCCCCCCCC(=O)N1CCN(C)CC1
inactive: NCI-H23 lung 85.1% | NCI-H322M lung 71.3% | HOP-62 NSCLC 89% | NCI-H460 lung 68.6% | HOP-92 NSCLC 31.7% | NCI-H522 lung 17.1% | A549/ATCC NSCLC 95.5% | 786-0 renal 86% | COLO 205 colon 68.6% | DU-145 prostate 87.2% | K-562 leukemia 15.9% | MALME-3M melanoma 90.3% | MDA-MB-231 breast 54.7% | RXF 393 renal 77% | SF-268 CNS 73.7% | SF-295 CNS 83.7% | SF-539 CNS 73.9% | UACC-257 melanoma 91.8%
